DNA Pol III inh = inhibitors of bacterial DNA polymerase III holoenzyme. AID 603. 0.25% of 71,000 active. Potency, µM (series often up to 57.1 µM), without a hit: top-dose activity change, negative = inhibition. reconstituted DNA polymerase III holoenzyme replication, biochemical; note: potency is the fitted concentration of half-maximal effect; % is set by controls: 0 for no effect and ±100 for the full control effect
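Reconstituted *E. coli* holoenzyme (0.35 nM Pol III, 1 nM beta, 154 nM SSB, 2 nM primase) was preincubated with compound for 15 min at RT. Synthesis on 1.4 nM ssM13Gori ran 35 min, then was stopped with PicoGreen/EDTA and read as dsDNA fluorescence.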
YjeE inh = displaces an ADP probe from E. coli YjeE (TsaE); purified YjeE enzyme, qHTS inhibition assay; Potency, µM; 0.05% of 71,000 active
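Fluorescence polarization of a BODIPY Texas Red–ADP probe (2 uM) bound to purified YjeE (10 uM) was read after 15 min room-temperature incubation with compounds. Loss of polarization marks inhibitors; ADP serves as titrated control.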
BRCT inh red = disrupts BRCA1 BRCT binding to phosphoprotein, red fluorophore readout | P38398 | BRCT-phosphopeptide binding, red fluorescence polarization | Potency, µM (titrated, usually from 76.9 µM), without a hit: at the highest dose activity change, negative = inhibition, most hits filed as inhibitors | 0.03% of 75,000 active | AID 892; note: % is set by controls: 0 for no effect and ±100 for the full control effect
Target sequence (P38398 whole entry, looked up): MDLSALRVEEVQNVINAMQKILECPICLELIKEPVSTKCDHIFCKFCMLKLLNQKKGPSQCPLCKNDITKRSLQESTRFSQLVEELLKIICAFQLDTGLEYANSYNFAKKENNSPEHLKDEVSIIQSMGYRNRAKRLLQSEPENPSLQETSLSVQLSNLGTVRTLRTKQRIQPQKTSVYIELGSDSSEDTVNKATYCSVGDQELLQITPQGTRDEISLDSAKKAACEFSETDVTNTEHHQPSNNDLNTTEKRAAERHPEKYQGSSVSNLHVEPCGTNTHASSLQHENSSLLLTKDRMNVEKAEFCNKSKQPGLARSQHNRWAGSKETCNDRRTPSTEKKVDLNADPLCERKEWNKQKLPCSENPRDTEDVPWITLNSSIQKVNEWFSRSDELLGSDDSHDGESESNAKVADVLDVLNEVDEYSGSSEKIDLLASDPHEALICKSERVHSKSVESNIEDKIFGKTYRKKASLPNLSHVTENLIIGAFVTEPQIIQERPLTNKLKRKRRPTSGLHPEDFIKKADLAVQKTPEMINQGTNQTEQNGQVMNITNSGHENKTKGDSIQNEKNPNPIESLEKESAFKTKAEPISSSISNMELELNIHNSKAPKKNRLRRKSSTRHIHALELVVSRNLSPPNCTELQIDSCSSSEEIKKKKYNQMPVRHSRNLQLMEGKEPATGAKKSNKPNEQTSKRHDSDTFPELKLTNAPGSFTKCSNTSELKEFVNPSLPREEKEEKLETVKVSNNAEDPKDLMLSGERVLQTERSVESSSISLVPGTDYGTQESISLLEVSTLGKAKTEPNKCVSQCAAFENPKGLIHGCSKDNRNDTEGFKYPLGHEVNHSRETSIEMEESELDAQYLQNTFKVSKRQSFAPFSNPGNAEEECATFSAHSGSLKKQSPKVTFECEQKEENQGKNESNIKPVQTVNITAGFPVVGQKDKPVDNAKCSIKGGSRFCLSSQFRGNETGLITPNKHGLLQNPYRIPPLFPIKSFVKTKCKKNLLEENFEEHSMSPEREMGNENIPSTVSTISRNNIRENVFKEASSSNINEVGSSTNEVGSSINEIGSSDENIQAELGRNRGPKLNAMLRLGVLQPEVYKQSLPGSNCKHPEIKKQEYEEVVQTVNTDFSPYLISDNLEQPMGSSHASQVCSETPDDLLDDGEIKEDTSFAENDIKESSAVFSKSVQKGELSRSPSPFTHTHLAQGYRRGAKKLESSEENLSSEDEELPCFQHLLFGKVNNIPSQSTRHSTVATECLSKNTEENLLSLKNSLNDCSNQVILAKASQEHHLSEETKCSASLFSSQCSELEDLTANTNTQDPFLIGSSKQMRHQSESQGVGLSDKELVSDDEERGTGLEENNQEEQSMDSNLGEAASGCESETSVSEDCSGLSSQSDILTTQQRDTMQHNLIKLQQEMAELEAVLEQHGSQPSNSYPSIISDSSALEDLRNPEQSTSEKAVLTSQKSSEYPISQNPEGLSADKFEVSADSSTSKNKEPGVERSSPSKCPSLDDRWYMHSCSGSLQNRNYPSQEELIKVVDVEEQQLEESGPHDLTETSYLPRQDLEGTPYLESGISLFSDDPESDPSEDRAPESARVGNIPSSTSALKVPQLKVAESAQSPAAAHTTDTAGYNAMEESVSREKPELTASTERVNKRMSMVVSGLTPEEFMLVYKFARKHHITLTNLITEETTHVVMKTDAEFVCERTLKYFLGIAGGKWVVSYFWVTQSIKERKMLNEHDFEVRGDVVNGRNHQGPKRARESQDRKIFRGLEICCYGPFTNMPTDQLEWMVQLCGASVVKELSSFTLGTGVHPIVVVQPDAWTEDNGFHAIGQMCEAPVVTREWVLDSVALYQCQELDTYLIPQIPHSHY
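Fluorescence polarization: 100 nM His-tagged BRCA1 BRCT with 100 nM TAMRA-labelled phospho-BACH1 decapeptide, phosphate buffer pH 7.3 with 150 mM NaCl, DTT, 0.01% Tween 20; 12 min RT. Binding inhibition seen as FP decrease.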
BRCT PPI green = BRCA1 BRCT-phosphoprotein interaction inhibition; P38398; BRCA1 BRCT-phosphopeptide binding, green fluorescence polarization; Potency, µM (top dose mostly 76.9 µM), for the others: at the highest dose activity change, negative = inhibition, most hits filed as inhibitors; AID 875; 0.05% of 75,000 active;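 note: potency is the fitted concentration of half-maximal effect; plate controls were peptide without protein for full effect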
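Compounds were incubated for 12 min at room temperature with a complex of 100 nM fluorescein-tagged pBACH1 decapeptide and 250 nM His-tagged BRCT protein. Buffer was phosphate pH 7.3 with EDTA, DTT and Tween 20. Disruption of binding lowers the polarization signal.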
HEK293 cAMP ctrl = counter-screen for TSHR agonists: cAMP increase in parental HEK293. 2.5% of 73,000 active. parental HEK293 CNG cAMP sensor, membrane potential fluorescence. Potency, µM (titrated, usually from 57.1 µM), without a hit: at the top dose activation, actives largely listed as activators. AID 938; note: potency is the fitted concentration of half-maximal effect; % of control where 0% means no effect; nearly all actives have a fitted effect of over 55% in size
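Parental HEK 293 cells stably expressing a modified CNG channel (no TSHR) report cAMP rise as membrane depolarization. Membrane potential dye with 100 uM RO 20-1724 was loaded for 60 min at room temperature, then compound added for 30 min; fluorescence read at 590 nm.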
TSHR ag = activates the human thyroid stimulating hormone receptor; P16473; HEK293-CNG-TSHR cells (CNG channel as cAMP sensor), membrane potential dye, cAMP; 0.48% of 73,000 active; AID 926; Potency, µM (highest dose often 57.1 µM), inactives show top-dose activation, most hits filed as activators; active = well fitted activation curve with a large enough effect in the main read-out, with a control signal flat, not every such curve was filed as active; inconclusive = small, poorly fitted or top-dose-only effect, or a change in a side signal; inactive = no such curve, though single readings can be large or run the other way; % of control where 0% means no effect;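 note: the control signal comes from parental cells without the receptor; potency is the fitted concentration of half-maximal effect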
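cAMP rise detected as CNG-channel membrane depolarization by fluorescent dye (emission 590 nm), 30 min after compound, following 60 min dye loading containing 100 uM RO 20-1724 at room temperature. Cells: TSHR/CNG HEK 293, with parental CNG HEK 293 as control.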
Active calls of the source: *; i = inactive; ? = inconclusive; . = not tested or not shown; [ ] = remark or other dose. The list is not random: actives were taken first. Their share in the collection is about 3.2%. Unless noted, calls come from the whole dose curve; as a rule, active = well fitted curve in the direction sought with a large enough effect; inconclusive = small, poorly fitted or top-dose-only effect, or another doubt; inactive = no such curve, though single readings can be large; an effect the other way counts as inactive or inconclusive.

SMILES	DNA Pol III inh	YjeE inh	BRCT inh red	BRCT PPI green	HEK293 cAMP ctrl	TSHR ag
NCCC[C@@H](CC(=O)N[C@@H]1CCCC[C@H]1C(=O)N[C@H](CC(=O)N[C@@H](CCC(=O)O)CC(=O)O)Cc1ccccc1)NC(=O)C[C@H](Cc1ccccc1)NC(=O)[C@@H]1CCCC[C@H]1N	-4%	i	.	.	0.032µM*	?
O=C(c1c(Cl)nc2sccn12)N1CCN(c2cccc(Cl)c2)CC1	-3%	i	0%	-2%	32µM*	?
O=C(CSc1nnc(-c2ccc(Br)o2)n1Cc1ccccc1)c1ccccc1F	11%	i	0%	3%	20µM*	?
Nc1ncnc2oc(-c3ccco3)c(-c3ccco3)c12	10µM*	100µM*	?	-27%	12%	-15%
CCCC(c1nnnn1C1CCCCC1)N1CCN(C2CCCC2)CC1 (configuration not stated)	1%	i	2%	0%	16µM*	?
COc1ccccc1C(=O)N1CCN(C(=O)c2ccncc2)CC1	-5%	i	0%	0%	25µM*	?
Cc1ccc(-c2cc(C(=O)Nc3cc(C)on3)c3ccccc3n2)c(C)c1	-4%	i	-1%	1%	?	?
CC1CCc2c(nc3ncnn3c2N2CCN(c3ccccc3F)CC2)C1 (configuration not stated)	-2%	i	0%	-1%	?	?
c1ccc(COn2nnc3ccccc32)c(COn2nnc3ccccc32)c1	-5%	i	0%	5%	25µM*	?
COc1ccc(C(=O)COC(=O)c2ccco2)cc1	-16%	i	0%	-2%	-12%	0%
CCn1c(SCC(=O)Nc2ccccc2C(=O)OC)nnc1-c1ccoc1C	-3%	i	0%	-1%	32µM*	?
CCC(C)(C)NC(=O)C(c1ccncc1)N(Cc1cccs1)C(=O)Cn1nnc2ccccc21 (configuration not stated)	-3%	i	-1%	0%	20µM*	?
N#Cc1ccc2ccn(CC(=O)NC3CCCCCC3)c2c1	-2%	i	1%	-2%	3.2µM*	?
O=C(NC1c2ccccc2-c2ccccc21)N1CCCCC1	3%[11.4 µM]	i	0%	-1%	3.2µM*	?
CCOC(=O)c1c(C)noc1CP(=O)(c1ccccc1)c1ccccc1	-6%	i	0%	0%	13µM*	?
COc1cccc(C(=O)Nc2cccc(-c3nc4ncccc4o3)c2C)c1	-6%	i	0%	0%	16µM*	?
CN1C[C@H](C(=O)N[C@]2(C)O[C@@]3(O)[C@H]4CCCN4C(=O)[C@@H](Cc4ccccc4)N3C2=O)C[C@H]2c3cccc4[nH]cc(c34)C[C@@H]21	-5%	i	.	.	-5%	-10%
COc1ccc(Oc2ncc3nc(-c4cc(F)cc(F)c4)c(=O)n(C[C@H]4CCCO4)c3n2)cc1	-1%	i	0%	-3%	17%	1%
S=C(Nc1ccccc1)Nc1ccccc1C#Cc1ccccc1	2%	i	-1%	1%	17%	12%
COc1cccc(CCc2ccccc2OCC[C@@H]2C[C@@H](O)CN2C)c1	.	.	0%	-2%	?	?
O=S(=O)(c1ccc(NC2CCCc3ccccc32)nc1)N1CCOCC1 (configuration not stated)	-5%	i	0%	0%	20%	7%
Cc1nc2ncnn2c(Nc2ccc3c(c2)OCO3)c1Cc1ccccc1	0%	i	-1%	1%	25µM*	?
O=C1CC(N2CCN(c3ccccc3Cl)CC2)C(=O)N1c1ccccc1 (configuration not stated)	-5%	i	-2%	1%	0%	-3%
O=c1nc2s/c(=C\c3ccco3)c(=O)n2nc1Cc1ccc(F)cc1	16µM*	i	-5%	-3%	5%	-6%
CCOC(=O)c1sc(NC(=O)CSc2nnc(C)s2)c(C(=O)OCC)c1C	-4%	i	0%	2%	13µM*	?
SMILES	DNA Pol III inh	YjeE inh	BRCT inh red	BRCT PPI green	HEK293 cAMP ctrl	TSHR ag
CCOC(=O)c1[nH]c(C)c(C(=O)c2cc(F)ccc2F)c1C	-1%	i	-3%	4%	12%	32µM*
CC(C)(C)NC(=O)NC(=O)COc1ccccn1	2%	i	-1%	-1%	10µM*	?
COc1cccc(Cn2c(=O)c(-c3cccc(F)c3)nc3cncnc32)c1	-3%	i	-2%	-5%	8%	-2%
Cc1ccc(C(=O)OCc2nnc(-c3ccccc3)o2)o1	-1%	i	-2%	-5%	22%	4%
O=C(NC1CCN(Cc2ccccc2)C1)c1ccc(Cc2nc3ccccc3[nH]2)cc1 (configuration not stated)	.	.	-1%	-2%	-8%	2%
COC(=O)[C@H](C)NC(=O)C/C=C\[C@@H](C)[C@H]1C=C[C@H](O)[C@@H](CO)O1	.	.	0%[15.4 µM]	0%[15.4 µM]	5%[11.4 µM]	-6%[11.4 µM]
COC(=O)[C@@]1(Cc2ccc(OC)cc2)[C@H]2c3cc(C(=O)N(C)C)n(Cc4ccccn4)c3C[C@H]2CN1C(=O)c1ccccc1	-4%	i	-1%	3%	?	?
Cc1sc2ncnc(-n3cnc4ccccc43)c2c1C	-5%	i	0%	-1%	-5%	-3%
O=C(CCC(=O)OCC(F)(F)C(F)F)Nc1ccc(Cl)cc1	-6%	i	1%	0%	32µM*	?
Cc1ccc2c(c1)N(CC(=O)c1cccc(Cl)c1)C(=O)C(C)O2 (configuration not stated)	-6%	i	-2%	-1%	20µM*	?
COc1ccc(OC)c(C(=O)COC(=O)c2ccccc2O)c1	2%	i	-2%	0%	25µM*	?
c1ccc2nc3c(nc2c1)[nH]c1ccccc13	-7%	i	0%	2%	6%	2%
Ic1ccc2c(c1)N(c1ccccc1)c1cc(Nc3ccc4nc5ccc(I)cc5[n+](-c5ccccc5)c4c3)ccc1N2	-8%[11.4 µM]	?	1%[15.4 µM]	0%[15.4 µM]	-1%[11.4 µM]	0%[11.4 µM]
NCCc1ccn[nH]1	-18%[25.6 µM]	i	-1%[34.4 µM]	-2%[34.4 µM]	-2%[25.6 µM]	2%[25.6 µM]
COc1ccc(OC)c(C(=O)COC(=O)c2c(OC)cccc2OC)c1	-11%	i	0%	-1%	6%	2%
